From paper PMC5913336, “True equilibrium measurement of transcription factor-DNA binding affinities using automated polarization microscopy” come the findings set out here.

Sequence of Tll (P18102 21-118): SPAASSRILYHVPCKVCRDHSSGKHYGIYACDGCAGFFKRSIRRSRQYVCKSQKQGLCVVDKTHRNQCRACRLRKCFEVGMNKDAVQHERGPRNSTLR

The experiment has as its target Tll (Drosophila melanogaster, UniProt P18102 21-118). Put plainly: FP; 33 mM phosphate pH 7.0, 90 mM NaCl, 0.01% Tween 20, 0.1 mM DTT, 0.5% agarose; room temperature. Conditions: tags: N-GST (pGEX-6P-1, kept); dsDNA, one strand shown.
Turning to AAACAGTCAAAT, the binding signal is 11.1 Kd / Kd of best base at the position.

Take AAAAACTCAAAT: the binding signal was 57.7 Kd / Kd of best base at the position. Regarding AAAAAGTCAAGT, the binding signal was 3.05 Kd / Kd of best base at the position. Still for that read-out and setting: the same measure for AAAAAGTCAAAG: 2.05 Kd / Kd of best base at the position; for AAAAAGGCAAAT: 7.78 Kd / Kd of best base at the position. As to AAAAAGTCAAAT, the Kd is roughly 4.1 nM. Turning to AAAAGGTCAAAT, the binding signal is 6.02 Kd / Kd of best base at the position. Same read-out and setting: the same measure for AAAGAGTCAAAT: 3.96 Kd / Kd of best base at the position. On to AACAAGTCAAAT, for which the binding signal is 3.38 Kd / Kd of best base at the position.

As to AAAAAGTCAGAT, the binding signal is 4.13 Kd / Kd of best base at the position. With TAAAAGTCAAAT, the binding signal is 2.03 Kd / Kd of best base at the position.

For ACAAAGTCAAAT, the binding signal is 3.41 Kd / Kd of best base at the position. On to AAAAAATCAAAT, for which the binding signal was 10.1 Kd / Kd of best base at the position. As for AAAAATTCAAAT, the binding signal is 71.4 Kd / Kd of best base at the position. As for AAAAAGTCATAT, the binding signal is 3.23 Kd / Kd of best base at the position. AAAAAGTCAAAC: the binding signal was 1.05 Kd / Kd of best base at the position. For AATAAGTCAAAT, the binding signal is 2.37 Kd / Kd of best base at the position. For AAAAAGTTAAAT, the binding signal is 2.32 Kd / Kd of best base at the position. On to AAAAAGTCAATT, for which the binding signal was 1.96 Kd / Kd of best base at the position. On the same count and under the same terms, the same measure for CAAAAGTCAAAT: 2.71 Kd / Kd of best base at the position; for AAAAAGTAAAAT: 18.6 Kd / Kd of best base at the position; for GAAAAGTCAAAT: 1.71 Kd / Kd of best base at the position.

Consider AAGAAGTCAAAT, for which the binding signal is 1.73 Kd / Kd of best base at the position.

As to AAAAAGACAAAT, the binding signal was 36.4 Kd / Kd of best base at the position.

For the sequence AAAAAGTCTAAT, the binding signal is 13.1 Kd / Kd of best base at the position.

Regarding AAAAAGTCAACT, the binding signal is 2.61 Kd / Kd of best base at the position.

Consider AAAAAGCCAAAT, for which the binding signal was 7.08 Kd / Kd of best base at the position.

AAAAAGTCACAT: the binding signal was 1.72 Kd / Kd of best base at the position.

For the sequence AAAAAGTCCAAT, the binding signal is 14.4 Kd / Kd of best base at the position.

As for AAAAAGTCGAAT, the binding signal was 5.21 Kd / Kd of best base at the position.

For the sequence AAAACGTCAAAT, the binding signal was 8.65 Kd / Kd of best base at the position. Still for that read-out and setting: the same measure for AAAAAGTCAAAA: 1.57 Kd / Kd of best base at the position; for AAAATGTCAAAT: 15 Kd / Kd of best base at the position. Still for that read-out and setting: for AAAAAGTGAAAT the value was 71.7 Kd / Kd of best base at the position.

With ATAAAGTCAAAT, the binding signal was 2.33 Kd / Kd of best base at the position.

Turning to AGAAAGTCAAAT, the binding signal is 2.99 Kd / Kd of best base at the position. Consider AAATAGTCAAAT, for which the binding signal is 12.4 Kd / Kd of best base at the position.
